Structures are written as SMILES. Records with an inconclusive call do not appear. Calls of active or inactive are those of the source. How the source made its calls: active means hit-call score of the fitted dose curve at least 0.9, where 1 is the maximum; inconclusive means response in the unintended direction; inactive means score below 0.9.

Assay [1] can be described thus: ACEA_ER_AUC_viability: ACEA Biosciences xCELLigence Real-Time Cell Analysis on Estrogen Receptor Agonism for Viability (AID 2283782).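 Further: continuous compound exposure with impedance area under curve over 80 h; hit means loss of impedance signal meaning reduced cell growth or viability.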 Put shortly:
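T-47D human breast cells in phenol red-free RPMI1640 with 10% charcoal-stripped FBS were dosed with an 8-point 1:4 dilution series from 100 uM top final concentration, in duplicate. Impedance-based growth was followed for 80 h; AUC analysed versus DMSO.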

The target in assay [2] is AR (gene 367) (UniProt P10275). In words: ACEA_AR_agonist_80hr: ACEA Biosciences xCELLigence Real-Time Cell Analysis on Androgen Receptor Agonism for Proliferation (AID 2283783).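 Further: hits increase impedance growth signal above DMSO baseline.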 The method in brief:
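22Rv1 human prostate cancer cells were seeded after preconditioning in assay medium and monitored overnight, then dosed in an eight-point 1:4 dilution series from 100 uM (≤0.5% DMSO). Impedance-based growth was read at 80 h, gain-of-signal versus DMSO.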

Assay [3] has as its target AR (gene 367) (UniProt P10275). Kind of assay: ACEA_AR_antagonist_80hr: ACEA Biosciences xCELLigence Real-Time Cell Analysis on Androgen Receptor Antagonism for Proliferation (AID 2283787).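 Further: hits lower the impedance growth signal relative to DMSO.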 Put shortly:
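Impedance readout (RT-CES), 80 h post-dose; loss-of-signal vs DMSO baseline. 22Rv1 cells in assay medium. Compounds: 8-pt 1:4 series, max 100 uM final, up to 0.5% DMSO; n = 2.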

The target of assay [4] is Estrogen receptor beta (Homo sapiens) (UniProt Q92731). In words: ATG_hERb_XSP1: Attagene TRANS-FACTORIAL Multi-Species (XSP1) HepG2 Assay for human Estrogen Receptor (ESR2) (AID 2283788). Put shortly: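 Read-out: reporter mRNA induction by RT-PCR, HpaI digestion and capillary electrophoresis fluorescence, fitted in positive direction relative to DMSO baseline. Human liver HepG2 cells expressing ERβ-Gal4 fusion, dosed 24 h, medium containing 3 nM 6-alpha-fluorotestosterone.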

A short description of assay [5]: ATG_M_06_XSP1: Attagene TRANS-FACTORIAL Multi-Species (XSP1) HepG2 Assay for M06 Transcription Factor (Internal Marker) (AID 2283790). The method in brief: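 Transfected HepG2 multi-reporter system treated 24 h in the presence of 3 nM 6-alpha-fluorotestosterone. The M06 internal marker transcript was quantified by RT-PCR with capillary electrophoresis as a background control, and gain of signal was scored versus DMSO.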

The nature of assay [6]: ATG_M_61_XSP1: Attagene TRANS-FACTORIAL Multi-Species (XSP1) HepG2 Assay for M61 Transcription Factor (Internal Marker) (AID 2283797). The method in brief: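 HepG2 cells transiently transfected with multiplexed GAL4-driven reporter units, dosed 24 h with 3 nM 6-alpha-fluorotestosterone present. Reporter mRNA quantified by RT-PCR, 6-FAM labelling, HpaI digestion and capillary electrophoresis; internal-marker background control, gain of signal versus DMSO.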

Assay [7] addresses human Thyroid hormone Receptor beta (TRb), THRB (gene 7068) (UniProt P10828). In words: ATG_hTRb_XSP1: Attagene TRANS-FACTORIAL Multi-Species (XSP1) HepG2 Assay for human Thyroid hormone Receptor beta (TRb) (AID 2283808). The method in brief:
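HepG2 cells transiently transfected with reporter units driving GAL4-UAS reporters for chimeric NR-Gal4 proteins; 24 h chemical exposure with 3 nM 6-alpha-fluorotestosterone present. Reporter mRNA quantified by RT-PCR and capillary electrophoresis, gain of signal versus DMSO.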

A short description of assay [8]: ATG_XTT_Cytotoxicity_XSP1: Cytotoxicity Assessment in the Attagene TRANS-FACTORIAL Multi-Species (XSP1) HepG2 Assay (AID 2283810). Put shortly:
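XTT viability readout taken at 24 hours post-dosing in HepG2 liver cells co-treated with 3 nM 6-alpha-fluorotestosterone. Signal loss relative to DMSO controls reflects cytotoxicity.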

Assay [9] can be described thus: ATG_M_06_XSP2: Attagene TRANS-FACTORIAL Multi-Species (XSP2) HepG2 Assay for M06 Transcription Factor (Internal Marker) (AID 2283811).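 Further: hits are increases in signal above the DMSO baseline.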 Put shortly: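 HepG2 cells transiently transfected with GAL4-UAS multi-reporter constructs, dosed 24 h with 3 nM 6-alpha-fluorotestosterone plus 1.5 nM norgestrel present to stimulate androgen receptor. Reporter mRNA quantified by RT-PCR, 6-FAM labelling, HpaI digestion and capillary electrophoresis; gain-of-signal fitted versus DMSO baseline.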

Assay [10] can be described thus: ATG_M_19_XSP1: Attagene TRANS-FACTORIAL Multi-Species (XSP1) HepG2 Assay for M19 Transcription Factor (Internal Marker) (AID 2283798). Put shortly: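 HepG2 cells transiently transfected with multiplexed GAL4-UAS reporter units, dosed 24 h with 3 nM 6-alpha-fluorotestosterone present for partial AR stimulation. Reporter mRNA measured by RT-PCR with capillary electrophoresis; gain-of-signal fitted relative to DMSO.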

A short description of assay [11]: ATG_M_32_XSP1: Attagene TRANS-FACTORIAL Multi-Species (XSP1) HepG2 Assay for M32 Transcription Factor (Internal Marker) (AID 2283799). Put shortly:
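HepG2 cells transiently transfected with multi-species TRANS reporter units, dosed 24 h with 3 nM 6-alpha-fluorotestosterone present. Internal-marker reporter mRNA quantified by RT-PCR and capillary electrophoresis; positive-direction fit versus DMSO.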

In assay [12] the test system is zebrafish Peroxisome Proliferator-activated Receptor gamma (PPARg), gene 557037. In words: ATG_zfPPARg_XSP1: Attagene TRANS-FACTORIAL Multi-Species (XSP1) HepG2 Assay for zebrafish Peroxisome Proliferator-activated Receptor gamma (PPARg) (AID 2283801). The method in brief:
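HepG2 cells transiently transfected with GAL4-UAS reporter units including a zebrafish PPARg–GAL4 chimera, dosed 24 h with 3 nM 6-alpha-fluorotestosterone present. Reporter mRNA quantified by RT-PCR, FAM labelling, HpaI digestion and capillary electrophoresis; induction versus DMSO.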

Assay [13] concerns the target Nuclear receptor subfamily 1 group I member 2 (Mus musculus) (UniProt O54915). In words: ATG_mPXR_XSP1: Attagene TRANS-FACTORIAL Multi-Species (XSP1) HepG2 Assay for mouse Pregnane X Receptor (PXR) (AID 2283803). Put shortly: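 Transiently transfected HepG2 cells expressing a receptor-Gal4 chimera drive a GAL4-UAS reporter; 3 nM 6-alpha-fluorotestosterone included. Reporter mRNA read 24 h post-dose by RT-PCR and capillary electrophoresis; gain of signal relative to DMSO.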

The subject of assay [14] is turtle Thyroid Hormone Receptor, alpha (TRa), gene 101949057. Kind of assay: ATG_trTRa_XSP1: Attagene TRANS-FACTORIAL Multi-Species (XSP1) HepG2 Assay for turtle Thyroid Hormone Receptor, alpha (TRa) (AID 2283806). Put shortly: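 HepG2 cells transiently transfected with GAL4-UAS reporter units and chimeric receptor-Gal4 constructs, with 3 nM 6-alpha-fluorotestosterone present. Reporter mRNA was quantified 24 h after dosing by RT-PCR, 6-FAM labelling and capillary electrophoresis; gain of signal versus DMSO.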

Assay [15] deals with zebrafish Thyroid Hormone Receptor beta (TRb), thrb (gene 30607) (UniProt Q9PVE4). In words: ATG_zfTRb_XSP1: Attagene TRANS-FACTORIAL Multi-Species (XSP1) HepG2 Assay for zebrafish Thyroid Hormone Receptor beta (TRb) (AID 2283809). Put shortly: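 HepG2 cells transiently transfected with multiplexed GAL4-UAS reporter units expressing chimeric zebrafish TRb–Gal4. Dosed 24 h with 3 nM 6-alpha-fluorotestosterone present; reporter mRNA measured by RT-PCR, HpaI digestion and capillary electrophoresis; gain of signal versus DMSO.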

Assay [16] concerns the target GAL4 Transcription Factor (Internal Marker), GAL4 (gene 855828) (UniProt P04386). In words: ATG_GAL4_XSP2: Attagene TRANS-FACTORIAL Multi-Species (XSP2) HepG2 Assay for GAL4 Transcription Factor (Internal Marker) (AID 2283814).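 Further: GAL4 reporter mRNA background control in MRTU transfected cells not a receptor target.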 Put shortly: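 HepG2 cells transiently transfected with GAL4-UAS reporter units, stimulated with 3 nM 6-alpha-fluorotestosterone plus 1.5 nM norgestrel, dosed 24 h. Reporter mRNA by RT-PCR/capillary electrophoresis; gain-of-signal fit versus DMSO, background control.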

Assay [17] deals with turtle Androgen Receptor (AR), gene 101947425. Kind of assay: ATG_trAR_XSP2: Attagene TRANS-FACTORIAL Multi-Species (XSP2) HepG2 Assay for turtle Androgen Receptor (AR) (AID 2283815). Put shortly:
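HepG2 cells transiently transfected with GAL4-UAS reporter units for chimeric NR-Gal4 receptors; 24 h dosing in presence of 3 nM 6-alpha-fluorotestosterone and 1.5 nM norgestrel. Reporter mRNA by RT-PCR and capillary electrophoresis, gain of signal versus DMSO.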

Assay [18] concerns turtle Estrogen Receptor (ERa), gene 101933533. In words: ATG_trERa_XSP2: Attagene TRANS-FACTORIAL Multi-Species (XSP2) HepG2 Assay for turtle Estrogen Receptor (ERa) (AID 2283812).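 Further: human HepG2 liver cells transiently expressing turtle ERa-Gal4 chimeric receptor; actives raise reporter signal above DMSO so AC50 reflects agonist activity.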 Put shortly: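 HepG2 cells transiently transfected with GAL4-UAS reporter units expressing turtle ERa-Gal4 chimera. Reporter mRNA measured after 24 h dosing by RT-PCR, fluorescent labelling and capillary electrophoresis; gain of signal fitted versus DMSO.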

The target of assay [19] is zebrafish Estrogen Receptor (ER1), esr1 (gene 259252) (UniProt P57717). Kind of assay: ATG_zfER1_XSP2: Attagene TRANS-FACTORIAL Multi-Species (XSP2) HepG2 Assay for zebrafish Estrogen Receptor (ER1) (AID 2283816). The method in brief:
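HepG2 cells transiently transfected with a GAL4-UAS reporter and a chimeric zebrafish ER1-Gal4 construct, dosed 24 h. Reporter mRNA quantified by RT-PCR, labelling, HpaI digestion and capillary electrophoresis, relative to DMSO.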

AR (gene 367), sequence (P10275 whole entry, looked up): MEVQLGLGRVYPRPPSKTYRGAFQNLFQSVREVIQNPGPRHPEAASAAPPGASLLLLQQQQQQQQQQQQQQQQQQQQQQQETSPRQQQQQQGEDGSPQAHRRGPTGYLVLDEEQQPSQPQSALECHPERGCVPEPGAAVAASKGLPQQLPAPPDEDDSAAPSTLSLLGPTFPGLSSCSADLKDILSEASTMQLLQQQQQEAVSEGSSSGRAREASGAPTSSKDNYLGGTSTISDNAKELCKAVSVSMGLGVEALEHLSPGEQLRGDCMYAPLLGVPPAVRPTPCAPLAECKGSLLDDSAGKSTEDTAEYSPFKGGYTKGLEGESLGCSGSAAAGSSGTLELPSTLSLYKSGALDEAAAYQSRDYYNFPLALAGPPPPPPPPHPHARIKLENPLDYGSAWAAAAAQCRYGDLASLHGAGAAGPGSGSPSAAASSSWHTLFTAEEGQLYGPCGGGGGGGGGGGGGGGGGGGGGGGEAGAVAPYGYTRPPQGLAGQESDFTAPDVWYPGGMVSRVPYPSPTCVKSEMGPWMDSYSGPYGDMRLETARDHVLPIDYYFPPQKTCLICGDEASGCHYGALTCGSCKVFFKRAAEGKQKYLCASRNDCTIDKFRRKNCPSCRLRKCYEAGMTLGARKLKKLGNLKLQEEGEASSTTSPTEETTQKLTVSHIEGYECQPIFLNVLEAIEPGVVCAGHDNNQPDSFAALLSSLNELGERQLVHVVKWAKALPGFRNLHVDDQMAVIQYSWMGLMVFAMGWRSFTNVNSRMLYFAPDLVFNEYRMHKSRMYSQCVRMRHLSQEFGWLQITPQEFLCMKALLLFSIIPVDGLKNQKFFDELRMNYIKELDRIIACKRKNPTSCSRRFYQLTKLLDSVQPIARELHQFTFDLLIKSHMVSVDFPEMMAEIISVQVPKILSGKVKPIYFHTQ
GAL4 Transcription Factor (Internal Marker), GAL4 (gene 855828), sequence (P04386 whole entry, looked up, the tested form may be a part): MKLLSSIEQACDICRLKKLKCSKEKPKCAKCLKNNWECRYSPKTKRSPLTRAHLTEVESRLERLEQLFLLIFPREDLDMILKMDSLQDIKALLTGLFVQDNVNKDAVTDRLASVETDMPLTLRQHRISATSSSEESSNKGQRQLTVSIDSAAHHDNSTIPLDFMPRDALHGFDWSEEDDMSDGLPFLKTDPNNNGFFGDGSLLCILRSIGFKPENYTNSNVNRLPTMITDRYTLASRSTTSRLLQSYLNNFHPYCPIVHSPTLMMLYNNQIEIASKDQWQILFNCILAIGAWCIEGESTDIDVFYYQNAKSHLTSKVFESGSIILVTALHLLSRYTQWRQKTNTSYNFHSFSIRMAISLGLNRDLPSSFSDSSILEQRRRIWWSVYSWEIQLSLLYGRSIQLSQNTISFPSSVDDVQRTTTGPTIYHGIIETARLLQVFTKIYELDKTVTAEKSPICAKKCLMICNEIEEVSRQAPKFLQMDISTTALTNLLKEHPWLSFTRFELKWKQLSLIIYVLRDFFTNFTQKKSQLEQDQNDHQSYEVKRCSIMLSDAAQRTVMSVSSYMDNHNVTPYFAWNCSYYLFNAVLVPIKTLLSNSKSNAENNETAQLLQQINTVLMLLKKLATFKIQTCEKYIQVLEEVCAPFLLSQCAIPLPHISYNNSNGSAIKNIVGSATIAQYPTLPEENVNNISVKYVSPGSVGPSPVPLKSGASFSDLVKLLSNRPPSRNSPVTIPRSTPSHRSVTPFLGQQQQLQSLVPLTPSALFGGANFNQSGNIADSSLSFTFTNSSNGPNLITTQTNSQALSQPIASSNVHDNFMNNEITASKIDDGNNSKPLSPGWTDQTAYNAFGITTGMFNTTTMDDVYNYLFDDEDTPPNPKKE
human Thyroid hormone Receptor beta (TRb), THRB (gene 7068), sequence (P10828 whole entry, looked up, the tested form may be a part): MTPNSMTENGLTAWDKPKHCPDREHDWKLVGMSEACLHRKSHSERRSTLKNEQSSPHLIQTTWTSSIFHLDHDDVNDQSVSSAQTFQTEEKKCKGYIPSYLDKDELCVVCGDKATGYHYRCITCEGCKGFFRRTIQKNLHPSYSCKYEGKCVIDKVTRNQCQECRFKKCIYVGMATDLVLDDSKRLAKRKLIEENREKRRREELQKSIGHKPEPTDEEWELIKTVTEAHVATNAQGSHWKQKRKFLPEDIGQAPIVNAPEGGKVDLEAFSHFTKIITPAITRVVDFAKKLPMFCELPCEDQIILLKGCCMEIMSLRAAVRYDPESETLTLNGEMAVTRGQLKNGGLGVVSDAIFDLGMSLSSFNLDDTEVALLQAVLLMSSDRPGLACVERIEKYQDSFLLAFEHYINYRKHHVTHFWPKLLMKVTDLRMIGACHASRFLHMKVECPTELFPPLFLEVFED
Estrogen receptor beta (Homo sapiens), sequence (Q92731 whole entry, looked up, the tested form may be a part): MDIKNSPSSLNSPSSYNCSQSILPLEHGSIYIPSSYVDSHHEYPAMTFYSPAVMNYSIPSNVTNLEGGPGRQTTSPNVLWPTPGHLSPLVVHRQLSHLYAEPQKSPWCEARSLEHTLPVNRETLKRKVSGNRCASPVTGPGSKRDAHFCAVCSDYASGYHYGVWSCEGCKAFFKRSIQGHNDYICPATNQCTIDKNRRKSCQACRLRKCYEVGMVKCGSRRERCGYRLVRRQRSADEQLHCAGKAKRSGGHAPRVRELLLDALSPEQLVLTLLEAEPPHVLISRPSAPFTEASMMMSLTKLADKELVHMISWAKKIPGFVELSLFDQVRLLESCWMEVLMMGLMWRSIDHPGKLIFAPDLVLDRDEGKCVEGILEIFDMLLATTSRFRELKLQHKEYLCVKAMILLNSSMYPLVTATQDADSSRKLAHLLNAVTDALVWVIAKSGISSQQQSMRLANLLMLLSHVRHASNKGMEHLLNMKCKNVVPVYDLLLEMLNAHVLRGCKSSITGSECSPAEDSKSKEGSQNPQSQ
zebrafish Estrogen Receptor (ER1), esr1 (gene 259252), sequence (P57717 whole entry, looked up, the tested form may be a part): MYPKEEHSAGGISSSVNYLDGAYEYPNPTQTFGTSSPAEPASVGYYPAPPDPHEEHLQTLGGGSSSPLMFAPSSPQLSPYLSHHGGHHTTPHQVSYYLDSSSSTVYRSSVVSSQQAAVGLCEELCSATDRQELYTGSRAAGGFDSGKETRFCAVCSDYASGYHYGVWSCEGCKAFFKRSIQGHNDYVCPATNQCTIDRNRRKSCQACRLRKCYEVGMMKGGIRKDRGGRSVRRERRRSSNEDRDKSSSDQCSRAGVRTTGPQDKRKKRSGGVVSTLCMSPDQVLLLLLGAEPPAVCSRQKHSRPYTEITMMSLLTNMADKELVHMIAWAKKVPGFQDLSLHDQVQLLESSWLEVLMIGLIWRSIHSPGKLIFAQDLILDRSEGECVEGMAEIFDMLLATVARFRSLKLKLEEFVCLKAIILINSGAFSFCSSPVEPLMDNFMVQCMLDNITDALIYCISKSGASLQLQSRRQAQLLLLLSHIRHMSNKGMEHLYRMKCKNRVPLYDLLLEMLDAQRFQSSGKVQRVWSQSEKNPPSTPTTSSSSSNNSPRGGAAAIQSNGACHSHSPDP
Nuclear receptor subfamily 1 group I member 2 (Mus musculus), sequence (O54915 whole entry, looked up, the tested form may be a part): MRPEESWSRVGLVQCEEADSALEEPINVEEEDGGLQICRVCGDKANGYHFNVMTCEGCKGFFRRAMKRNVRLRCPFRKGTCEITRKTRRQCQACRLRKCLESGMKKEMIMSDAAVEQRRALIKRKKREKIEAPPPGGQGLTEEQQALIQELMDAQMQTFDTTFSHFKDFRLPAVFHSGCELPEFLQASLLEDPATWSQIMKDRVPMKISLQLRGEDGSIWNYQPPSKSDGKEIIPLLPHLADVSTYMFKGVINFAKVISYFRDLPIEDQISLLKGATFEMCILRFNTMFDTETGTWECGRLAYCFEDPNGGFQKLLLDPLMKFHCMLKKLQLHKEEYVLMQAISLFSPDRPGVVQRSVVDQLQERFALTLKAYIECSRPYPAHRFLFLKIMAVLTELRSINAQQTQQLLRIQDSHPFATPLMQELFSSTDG
zebrafish Thyroid Hormone Receptor beta (TRb), thrb (gene 30607), sequence (Q9PVE4 whole entry, looked up, the tested form may be a part): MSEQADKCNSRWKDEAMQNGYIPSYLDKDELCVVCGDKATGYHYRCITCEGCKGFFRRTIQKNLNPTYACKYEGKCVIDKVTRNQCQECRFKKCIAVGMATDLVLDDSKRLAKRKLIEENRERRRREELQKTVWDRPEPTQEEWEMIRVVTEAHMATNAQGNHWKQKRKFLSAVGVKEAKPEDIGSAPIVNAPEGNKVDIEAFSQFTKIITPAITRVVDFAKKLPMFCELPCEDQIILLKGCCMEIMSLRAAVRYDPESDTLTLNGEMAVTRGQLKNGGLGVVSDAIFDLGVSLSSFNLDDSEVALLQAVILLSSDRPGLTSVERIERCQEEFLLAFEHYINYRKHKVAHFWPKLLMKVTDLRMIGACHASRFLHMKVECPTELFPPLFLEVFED

One may read the AC50 as the concentration giving half of the maximal activity seen. Turning to `CC(CCO)CCc1ccccc1` (configuration not stated), the AC50 in [1] was 50 µM (active).

Consider `O=Nc1ccc(Nc2ccccc2)cc1`, for which the outcome in [2] and in assay [3] was inactive.

Consider `CC(=O)OCC=Cc1ccccc1`, for which the result in assay [1] was inactive.

`COc1ccc(NC(=O)CC(C)=O)cc1`: the result in assay [1] was inactive.

For `CO[Si](CCCn1c(=O)n(CCC[Si](OC)(OC)OC)c(=O)n(CCC[Si](OC)(OC)OC)c1=O)(OC)OC`, the AC50 in [1] is 21.7 µM (active).

For the compound `CCN(CC)c1ccc(C(=C2C=CC(=[N+](CC)CC)C=C2)c2ccc(S(=O)(=O)O)cc2S(=O)(=O)[O-])cc1`, the call in assay [3] was inactive.

Turning to `CCCCCC=CCC(=O)OC`, the result in assay [1] was inactive.

As for `CN(CCOc1ccc(CC2SC(=O)NC2=O)cc1)c1ccccn1` (configuration not stated), the result in assay [4], in assay [5], in [6], in [7], in assay [8] and in [9] was inactive.

Take `BrC1CCC(Br)C(Br)CCC(Br)C(Br)CCC1Br` (configuration not stated): the AC50 in [1] is 8.63 µM (active). In addition, in assay [3], the compound was classed as inactive.

In the case of `O=C[C@@H](O)[C@H](O)[C@H](O)CO`, the compound was classed as inactive in assay [1] and in [3].

For `CN(C)C(=N)N=C(N)N`, the compound was called inactive in [1], in assay [10], in assay [11], in assay [12], in assay [14] and in assay [15]. The call in [8], in assay [16] and in assay [17] was inactive. In addition, the AC50 in assay [13] is 64.4 µM (active).

Take `CCCCCCCCCCCCN`: the values for the AC50 in assay [1] and in assay [18] were 66.3 µM (active) and 44.3 µM (active), respectively. The result in assay [16], in assay [17] and in [19] was inactive.

`CCC/C=C/C=O`: the call in [1] and in [3] was inactive.

As to `O=S(=O)(O)NC1CCCCC1`, the AC50 in assay [1] is 50 µM (active).

As for `CC1=CCC(O)(C(C)C)CC1` (configuration not stated), in assay [1], the outcome was inactive.

The record behind these values is PubChem BioAssay (EPA / NIEHS).
